IL1B secr inh = blocks inflammasome-driven IL-1 beta release. THP-1 LPS/ATP IL-1B secretion, AlphaLISA, 16 h; stronger effect = lower value. activity change, % at 57.5 µM. hit rate 4.7% among 360,000; in the data active means activity change below about -50%; inconclusive means mostly about -30% to -49%
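THP-1 cells pretreated 1 hr with compounds (up to 57.5 uM final), then stimulated with LPS (250 ng/mL final) plus ATP (1.25 mM final); secreted IL-1B measured by AlphaLISA after 16 hr, decreased signal indicating inhibition.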
HT1080-NT tox = kills 2HG-producing HT-1080-NT fibrosarcoma cells | HT-1080-NT fibrosarcoma viability, CellTiter-Glo ATP luminescence, 48 h | Potency, µM (series often up to 46.1 µM), hits mostly cytotoxic | hit rate 1.6% among 360,000 | AID 686970;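 further: NT is the 2HG producing partner of a matched IDH1 knockdown line; nearly all actives have a fitted effect of over 55% in size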
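Compounds were tested in concentration-response format on HT-1080-NT cells for 48 hours at 37 degrees C. Cell viability came from CellTiter-Glo luminescence; curves were classified by r2, response magnitude and activity.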
Giardia kill = kills Giardia lamblia; hit rate 0.15% among 340,000; Giardia lamblia trophozoite viability; AID 540267; activity change, % at 7.66 µM, hits read low; in the data active means activity change below about -80%; inconclusive means between about -30% and that limit;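 further: parasites exposed to compound for two days anaerobically before the ATP read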
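Viability, read as ATP luminescence: trophozoites at 100 cells/well, compound added, 48 hrs anaerobic at 37 deg C, then 15-30 min room-temperature development before reading.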
HepG2 tox-1 = kills HepG2 cells in TGF-b inhibitor counter-screen. AID 588856. hit rate 0.76% among 410,000. Potency, µM (titrated, usually from 46.1 µM), most hits filed as cytotoxic. HepG2 CAGA-GFP viability, ATP luminescence, 18 h
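HepG2 CAGA-GFP cells (1000/well, DMEM with 1% FBS) received compound, then TGF-beta at 500 pg/mL final, and were incubated 18 hours at 37 degrees C. Viability was read by CellTiter-Glo luminescence. Media-only wells were set as complete cell-killing and DMSO as no toxicity.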
HT1080 IDH1KD tx = toxicity to HT-1080 IDH1 knockdown cells (counter line) | hit rate 2% among 360,000 | HT-1080 IDH1 knockdown viability, ATP luminescence, 48 h | Potency, µM (top dose mostly 46.1 µM), usual class: cytotoxic
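HT-1080-IDH1KD cells (IDH1 knocked down), 750/well in RPMI with 5% FBS, treated with compound 48 h at 37 degrees C. Viability by CellTiter-Glo luminescence, normalised to DMSO and no-cell wells; concentration-response curves classed.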
TGFb SMAD3 inh = blocks TGF-b signaling; HepG2 CAGA-GFP TGF-b/SMAD3 reporter, GFP fluorescence, 18 h; TGF-beta stimulated, 500 pg/mL final; Potency, µM (titrated, usually from 46.1 µM), usual class: inhibitors; hit rate 1.2% among 410,000; further: nearly all actives have a fitted effect of over 65% in size
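HEPG2 CAGA-GFP, 1000 cells/well; 2 h settle, 37 C; cpd via pin tool; TGF-b 500 pg/mL final; 18 h, 37 C; GFP imaging ex488/em500-530; %Activity normalised to -TGF-b and +DMSO controls; CRC fit, curve class.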
TGFb CAGA inh = TGF-b pathway inhibition, cherry-pick retest; HepG2 CAGA-GFP TGF-b reporter, GFP fluorescence, 18 h; cells stimulated with TGF-beta, 500 pg/mL; shares compounds with TGFb SMAD3 inh; hit rate 63% among 1,600; Potency, µM (highest dose often 46.1 µM), hits mostly inhibitors; further: nearly all actives have a fitted effect of over 65% in size
HepG2 tox-2 = toxic to HepG2 cells in TGF-b counterscreen | shares compounds with TGFb SMAD3 inh | HepG2 CAGA-GFP viability, ATP luminescence, 18 h; cells stimulated with TGF-beta, 500 pg/mL | Potency, µM (titrated, usually from 46.1 µM), usual class: inhibitors | hit rate 27% among 1,600; further: nearly all actives have a fitted effect of over 70% in size
CCL64 TGFb inh = orthogonal confirmation of TGF-b inhibitors in CCL64 cells; shares compounds with TGFb SMAD3 inh; hit rate 41% among 1,600; Potency, µM (titrated, usually from 46.1 µM), most hits filed as inhibitors; CCL64 CAGA-GFP reporter, TGF-b stimulated, GFP fluorescence, 18 h; further: nearly all actives have a fitted effect of over 65% in size
TGFb COP inh = validation of TGF-b inhibitors in HepG2 COP promoter reporter | shares compounds with TGFb SMAD3 inh | HepG2 COP-GFP TGF-b reporter, GFP fluorescence, 18 h; cells stimulated by added recombinant TGF-beta | Potency, µM (titrated, usually from 46.1 µM), usual class: inhibitors | hit rate 3% among 1,600 | AID 720537; further: nearly all actives have a fitted effect of over 70% in size
Each line names hits and unclear results; the compound was inactive in the other large screens (follow-up assays come after a bar, where shown). Only some compounds are listed: those with a hit (about 6.5% of all), similar ones and a draw of the others. Unless noted, the call rests on the fitted dose curve; in most records, active means well fitted curve in the direction sought with a large enough effect; inconclusive means small, poorly fitted or top-dose-only effect, or another doubt; inactive means no such curve, though single readings can be large; an effect the other way counts as inactive or inconclusive.

COc1cccc(NC(=O)C(NCCC(C)C)c2ccccc2)c1 (stereo unspecified)	TGFb SMAD3 inh 12.6µM | TGFb CAGA inh inconclusive | HepG2 tox-2 inactive | CCL64 TGFb inh inactive | TGFb COP inh inactive
CC(C)C(=O)NC(c1cccc([N+](=O)[O-])c1)c1ccc2cccnc2c1O (stereo unspecified)	HT1080 IDH1KD tx inconclusive, TGFb SMAD3 inh 3.5µM | TGFb CAGA inh inconclusive | HepG2 tox-2 inconclusive | CCL64 TGFb inh 7.3µM | TGFb COP inh inactive
COc1ccc(CNC(=S)NCc2ccc(F)cc2)cc1	none
COc1ccc(CNC(=O)C[C@H]2C[C@H](C(=O)N3CCCCC3)[C@@]3(CCc4ccccc4)c4[nH]c5ccc(Cl)cc5c4CCN3C2=O)cc1OC	Giardia kill inconclusive, TGFb SMAD3 inh 6.31µM | TGFb CAGA inh 8.2µM | HepG2 tox-2 inactive | CCL64 TGFb inh 6.51µM | TGFb COP inh inactive
NNC(=O)CNC(=O)c1ccc(F)cc1	none
O=c1cc(Cc2ccc([N+](=O)[O-])cc2)[nH]c(=O)[nH]1	none
COc1cc(C(=O)Nc2ccncc2)cc(OC)c1OC	none
Cc1cccc(N2CCN(C(=O)c3c(C)nn(Cc4ccccc4Cl)c3C)CC2)c1C	IL1B secr inh inconclusive, HT1080-NT tox inconclusive, HT1080 IDH1KD tx inconclusive, TGFb SMAD3 inh 20µM | TGFb CAGA inh 10µM | HepG2 tox-2 inconclusive | CCL64 TGFb inh inconclusive | TGFb COP inh inactive
O=C(CCN1C(=O)C2CC=CCC2C1=O)Nc1ccccc1Cl (stereo unspecified)	none
COC(=O)C1=C(C)N(Cc2ccco2)C(=O)/C1=C\c1ccc(N(C)C)cc1	none
CC(C)(C)c1ccc(C(=O)N2CCCCC2CCN2CCCCC2)cc1 (stereo unspecified)	none (no result: IL1B secr inh, HT1080-NT tox, Giardia kill, HT1080 IDH1KD tx)
C=CCN1C(=O)S/C(=C\c2ccc(N3CCOCC3)cc2C)C1=O	none
Cc1cccc(CCNC(=O)c2cccc3c2C(=O)N(C2CCCCC2)C3)c1	IL1B secr inh -65.6, HT1080-NT tox inconclusive, TGFb SMAD3 inh 12.6µM | TGFb CAGA inh 14.6µM | HepG2 tox-2 inactive | CCL64 TGFb inh inconclusive | TGFb COP inh inactive
CC(C(=O)Nc1ccccc1-c1ccccc1)N1CCN(C(=O)c2ccccc2)CC1 (stereo unspecified)	none
O=C(Cn1ncc(Cl)c(Cl)c1=O)N1CCN(S(=O)(=O)c2ccc3ccccc3c2)CC1	IL1B secr inh -102.7, HT1080-NT tox 2.59µM, HT1080 IDH1KD tx 3.66µM, TGFb SMAD3 inh 3.98µM | TGFb CAGA inh 2.59µM | HepG2 tox-2 2.59µM | CCL64 TGFb inh 5.17µM | TGFb COP inh inactive

Compound activity as filed in PubChem BioAssay.
